Results: the supplement of paper PMC10849652
About 7,900 targets were measured; listed, in parts, are those with a hit and a random draw of the rest. About 0.6% of all pairs of compound and target were hits. Unmarked numbers belong to inactive results.

Experiments:
Experiment in all cases: log2 fold change, soluble protein after heating vs DMSO (PISA); higher = thermal stabilisation; K562 cells, 10 uM, 30 min; active = over 0.2 and 3.5 SD of the protein, either way, in both replicates (recomputed)
[1] = compound: NC(=O)Nc1cc(-c2cccc(F)c2)sc1C(=O)N[C@H]1CCCNC1
Outline: (§1)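 K562 cells at 2×10^6 cells/mL were treated for 30 min with 10 μM compound, and aliquots were heated for 3 min over 48°C-58°C before pooling. Extraction used PBS with 0.5% NP-40 at 4°C, and soluble protein was the supernatant after 21,000xg for 90 min, measured by TMTpro 16plex LC-MS/MS with channel sums equalised. Thermal stability values, relative to control samples and from duplicates, are log2 fold changes.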

[2] = compound: NC(=O)c1cnc(N[C@@H]2CCCC[C@@H]2N)nc1Nc1cccc(-n2nccn2)c1
Outline: as §1

[3] = compound: NC1(c2ccc(-c3nc4ccn5c(=O)[nH]nc5c4cc3-c3ccccc3)cc2)CCC1
Outline: as §1

[4] = compound: NCC(=O)Nc1ccc(-n2nc(C(F)(F)F)cc2-c2ccc3c(ccc4ccccc43)c2)cc1
Outline: as §1

entinostat = compound: Nc1ccccc1NC(=O)c1ccc(CNC(=O)OCc2cccnc2)cc1 [entinostat]
Outline: as §1

vorinostat = compound: O=C(CCCCCCC(=O)Nc1ccccc1)NO [vorinostat]
Outline: as §1

citarinostat = compound: O=C(CCCCCCNC(=O)c1cnc(N(c2ccccc2)c2ccccc2Cl)nc1)NO [citarinostat]
Outline: as §1

silmitasertib = compound: O=C(O)c1ccc2c(c1)nc(Nc1cccc(Cl)c1)c1ccncc12 [silmitasertib]
Outline: as §1

[5] = compound: O=C1NC(=O)C(c2cnc3ccccn23)=C1c1cn2c3c(cc(F)cc13)CN(C(=O)N1CCCCC1)CC2
Outline: as §1

[6] = compound: c1cc(OCCN2CCCCC2)cc(-c2n[nH]c3ccc(-c4nnc[nH]4)cc23)c1
Outline: as §1

entospletinib = compound: c1cn2cc(-c3ccc4cn[nH]c4c3)nc(Nc3ccc(N4CCOCC4)cc3)c2n1 [entospletinib]
Outline: as §1

Sequence of UniProt Q15005 (Q15005 whole entry, looked up): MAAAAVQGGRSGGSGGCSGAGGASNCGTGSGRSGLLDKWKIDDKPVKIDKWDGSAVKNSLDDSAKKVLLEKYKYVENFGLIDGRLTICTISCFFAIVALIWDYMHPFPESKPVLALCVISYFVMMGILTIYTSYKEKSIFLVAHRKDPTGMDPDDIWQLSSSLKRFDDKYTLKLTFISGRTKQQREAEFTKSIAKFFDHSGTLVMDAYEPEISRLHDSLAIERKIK
Sequence of UniProt Q9BUA3 (Q9BUA3 whole entry, looked up): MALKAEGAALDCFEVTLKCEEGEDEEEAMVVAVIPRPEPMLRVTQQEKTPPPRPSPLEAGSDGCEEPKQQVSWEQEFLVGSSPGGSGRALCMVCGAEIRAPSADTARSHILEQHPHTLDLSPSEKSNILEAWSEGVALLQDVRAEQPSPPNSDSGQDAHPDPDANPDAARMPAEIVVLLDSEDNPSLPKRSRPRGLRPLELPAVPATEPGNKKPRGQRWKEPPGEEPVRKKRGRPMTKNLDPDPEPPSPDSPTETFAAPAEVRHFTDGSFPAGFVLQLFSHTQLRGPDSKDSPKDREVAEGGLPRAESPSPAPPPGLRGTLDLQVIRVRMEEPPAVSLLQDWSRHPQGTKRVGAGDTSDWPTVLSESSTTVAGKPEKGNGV
Sequence of UniProt Q9NZD8 (Q9NZD8 whole entry, looked up): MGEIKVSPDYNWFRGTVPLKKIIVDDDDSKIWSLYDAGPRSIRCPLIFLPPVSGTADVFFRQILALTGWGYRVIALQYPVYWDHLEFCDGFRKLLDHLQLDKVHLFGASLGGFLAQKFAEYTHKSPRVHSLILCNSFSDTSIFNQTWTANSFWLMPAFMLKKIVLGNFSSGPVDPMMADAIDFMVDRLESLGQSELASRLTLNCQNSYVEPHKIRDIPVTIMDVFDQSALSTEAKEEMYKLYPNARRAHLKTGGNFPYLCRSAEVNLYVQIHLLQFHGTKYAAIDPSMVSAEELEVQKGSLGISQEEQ
Sequence of UniProt Q7L7X3 (Q7L7X3 whole entry, looked up): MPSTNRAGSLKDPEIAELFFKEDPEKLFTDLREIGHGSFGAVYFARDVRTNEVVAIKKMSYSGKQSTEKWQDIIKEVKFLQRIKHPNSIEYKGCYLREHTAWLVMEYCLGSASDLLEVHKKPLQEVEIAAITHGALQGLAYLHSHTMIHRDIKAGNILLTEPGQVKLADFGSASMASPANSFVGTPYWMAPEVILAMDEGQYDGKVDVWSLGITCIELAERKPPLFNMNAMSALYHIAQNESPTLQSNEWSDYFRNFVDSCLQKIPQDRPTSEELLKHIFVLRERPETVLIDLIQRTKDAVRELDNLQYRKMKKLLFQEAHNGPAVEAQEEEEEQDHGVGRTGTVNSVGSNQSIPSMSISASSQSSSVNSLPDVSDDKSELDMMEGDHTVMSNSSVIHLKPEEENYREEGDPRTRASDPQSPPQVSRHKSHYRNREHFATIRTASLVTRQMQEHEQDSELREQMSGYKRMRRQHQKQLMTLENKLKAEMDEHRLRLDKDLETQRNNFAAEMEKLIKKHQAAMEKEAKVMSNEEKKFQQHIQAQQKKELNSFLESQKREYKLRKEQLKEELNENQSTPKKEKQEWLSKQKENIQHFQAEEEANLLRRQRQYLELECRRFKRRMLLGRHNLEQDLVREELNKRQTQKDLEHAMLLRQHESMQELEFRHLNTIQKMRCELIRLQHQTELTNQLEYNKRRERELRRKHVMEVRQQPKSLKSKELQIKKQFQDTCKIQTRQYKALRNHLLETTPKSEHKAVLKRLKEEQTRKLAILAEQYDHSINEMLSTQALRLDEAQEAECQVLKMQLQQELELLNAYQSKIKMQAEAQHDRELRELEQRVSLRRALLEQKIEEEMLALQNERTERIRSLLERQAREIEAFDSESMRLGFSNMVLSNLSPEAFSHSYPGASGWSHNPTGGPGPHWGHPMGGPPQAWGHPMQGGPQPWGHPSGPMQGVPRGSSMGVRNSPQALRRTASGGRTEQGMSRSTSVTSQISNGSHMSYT
Sequence of UniProt Q92797 (Q92797 whole entry, looked up): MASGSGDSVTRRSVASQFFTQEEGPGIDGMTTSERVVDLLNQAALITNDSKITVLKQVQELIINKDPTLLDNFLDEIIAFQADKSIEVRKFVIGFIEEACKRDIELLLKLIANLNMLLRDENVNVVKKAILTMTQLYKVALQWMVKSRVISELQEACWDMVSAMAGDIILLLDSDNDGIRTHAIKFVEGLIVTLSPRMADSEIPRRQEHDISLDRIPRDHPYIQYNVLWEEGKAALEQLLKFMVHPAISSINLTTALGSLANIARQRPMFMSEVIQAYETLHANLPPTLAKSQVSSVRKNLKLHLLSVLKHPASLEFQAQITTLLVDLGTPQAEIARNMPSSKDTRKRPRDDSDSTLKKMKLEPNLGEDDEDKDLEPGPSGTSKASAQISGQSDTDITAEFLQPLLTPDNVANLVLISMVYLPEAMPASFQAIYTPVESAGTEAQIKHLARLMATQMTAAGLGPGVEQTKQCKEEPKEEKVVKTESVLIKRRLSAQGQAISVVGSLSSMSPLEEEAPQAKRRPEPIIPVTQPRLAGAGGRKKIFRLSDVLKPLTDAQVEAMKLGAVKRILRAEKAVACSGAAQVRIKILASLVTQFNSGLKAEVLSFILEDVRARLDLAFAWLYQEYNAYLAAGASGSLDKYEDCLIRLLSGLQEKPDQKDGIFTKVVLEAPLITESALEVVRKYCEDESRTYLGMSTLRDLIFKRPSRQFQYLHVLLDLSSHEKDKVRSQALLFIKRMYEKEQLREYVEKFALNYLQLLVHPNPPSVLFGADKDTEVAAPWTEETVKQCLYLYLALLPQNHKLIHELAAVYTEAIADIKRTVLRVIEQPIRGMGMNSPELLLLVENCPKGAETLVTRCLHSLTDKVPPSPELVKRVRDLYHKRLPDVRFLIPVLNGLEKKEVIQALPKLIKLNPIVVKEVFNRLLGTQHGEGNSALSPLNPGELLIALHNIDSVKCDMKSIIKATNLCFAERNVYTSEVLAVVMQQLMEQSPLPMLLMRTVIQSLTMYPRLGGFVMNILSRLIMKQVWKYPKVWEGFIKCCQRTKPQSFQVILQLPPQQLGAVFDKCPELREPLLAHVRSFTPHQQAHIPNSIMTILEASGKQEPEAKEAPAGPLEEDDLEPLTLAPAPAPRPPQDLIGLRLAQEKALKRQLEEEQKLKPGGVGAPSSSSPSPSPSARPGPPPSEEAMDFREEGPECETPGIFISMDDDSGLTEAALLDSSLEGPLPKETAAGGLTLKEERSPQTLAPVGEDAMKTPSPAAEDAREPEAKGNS
Sequence of UniProt O76094 (O76094 whole entry, looked up): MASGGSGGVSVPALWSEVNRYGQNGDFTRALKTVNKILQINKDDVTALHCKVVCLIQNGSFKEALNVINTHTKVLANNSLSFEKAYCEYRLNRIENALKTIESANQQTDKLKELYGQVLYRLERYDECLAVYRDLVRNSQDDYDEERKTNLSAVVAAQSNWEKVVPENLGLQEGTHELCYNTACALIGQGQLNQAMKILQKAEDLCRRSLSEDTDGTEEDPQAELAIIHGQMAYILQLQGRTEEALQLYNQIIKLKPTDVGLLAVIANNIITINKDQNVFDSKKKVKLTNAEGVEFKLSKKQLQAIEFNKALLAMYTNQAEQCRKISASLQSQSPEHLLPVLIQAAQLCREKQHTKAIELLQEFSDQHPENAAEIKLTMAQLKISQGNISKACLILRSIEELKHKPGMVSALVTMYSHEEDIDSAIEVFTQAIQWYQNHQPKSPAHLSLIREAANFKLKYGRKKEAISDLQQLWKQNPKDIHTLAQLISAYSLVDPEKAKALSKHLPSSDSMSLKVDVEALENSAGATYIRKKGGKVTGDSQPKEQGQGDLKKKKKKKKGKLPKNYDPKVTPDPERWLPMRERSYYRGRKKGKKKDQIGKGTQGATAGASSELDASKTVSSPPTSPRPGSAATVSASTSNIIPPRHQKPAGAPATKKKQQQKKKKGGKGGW
Sequence of UniProt P84103 (P84103 whole entry, looked up): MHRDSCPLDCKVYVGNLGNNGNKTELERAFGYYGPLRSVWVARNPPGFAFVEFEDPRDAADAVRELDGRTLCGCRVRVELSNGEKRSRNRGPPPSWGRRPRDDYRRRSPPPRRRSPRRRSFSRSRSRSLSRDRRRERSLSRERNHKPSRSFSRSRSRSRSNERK
Sequence of UniProt Q13242 (Q13242 whole entry, looked up): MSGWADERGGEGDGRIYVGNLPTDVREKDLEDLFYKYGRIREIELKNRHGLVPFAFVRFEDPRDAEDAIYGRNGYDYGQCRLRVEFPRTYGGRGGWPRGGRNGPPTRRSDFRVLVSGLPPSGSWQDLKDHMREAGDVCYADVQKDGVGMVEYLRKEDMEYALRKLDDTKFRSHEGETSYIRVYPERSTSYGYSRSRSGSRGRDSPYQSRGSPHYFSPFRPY
Sequence of UniProt Q9Y5X1 (Q9Y5X1 whole entry, looked up): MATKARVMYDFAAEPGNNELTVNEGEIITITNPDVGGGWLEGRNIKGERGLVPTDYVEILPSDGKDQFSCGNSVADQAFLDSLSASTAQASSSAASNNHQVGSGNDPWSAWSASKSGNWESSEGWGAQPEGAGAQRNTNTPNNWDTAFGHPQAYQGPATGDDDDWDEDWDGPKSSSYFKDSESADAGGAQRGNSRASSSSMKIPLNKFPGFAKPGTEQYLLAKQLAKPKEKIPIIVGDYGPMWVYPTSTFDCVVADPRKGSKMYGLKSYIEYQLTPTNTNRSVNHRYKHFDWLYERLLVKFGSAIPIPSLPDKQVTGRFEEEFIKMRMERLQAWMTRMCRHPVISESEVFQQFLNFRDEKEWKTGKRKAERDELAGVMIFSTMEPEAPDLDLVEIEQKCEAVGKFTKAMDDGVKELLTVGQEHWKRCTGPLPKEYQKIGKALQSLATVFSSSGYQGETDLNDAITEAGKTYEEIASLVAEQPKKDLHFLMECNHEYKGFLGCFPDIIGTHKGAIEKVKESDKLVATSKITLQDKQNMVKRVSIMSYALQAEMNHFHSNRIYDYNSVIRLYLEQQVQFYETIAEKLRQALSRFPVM
Sequence of UniProt Q9BYN0 (Q9BYN0 whole entry, looked up): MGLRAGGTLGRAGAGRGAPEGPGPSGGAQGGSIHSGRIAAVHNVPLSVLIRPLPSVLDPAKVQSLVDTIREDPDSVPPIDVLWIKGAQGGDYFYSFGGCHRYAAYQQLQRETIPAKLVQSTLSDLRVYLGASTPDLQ

Target	log2 fold change [1]	log2 fold change [2]	log2 fold change [3]	log2 fold change [4]	log2 fold change (entinostat)	log2 fold change (vorinostat)	log2 fold change (citarinostat)	log2 fold change (silmitasertib)	log2 fold change [5]	log2 fold change [6]	log2 fold change (entospletinib)
SMC5 (UniProt Q8IY18)	0.057	-0.034	-0.083	-0.051	-0.033	0.017	-0.021	0.052	-0.1	-0.051	0.016
SPTBN1 (UniProt Q01082)	-0.051	-0.04	-0.041	-0.016	0.011	0.026	-0.009	0.127	0.009	-0.007	0.024
TJP1 (UniProt Q07157)	-0.043	-0.067	0.033	-0.071	0.044	0.049	0.041	-0.158	-0.056	-0.092	0.009
TFAM (UniProt Q00059)	-0.079	-0.006	0.085	0.011	-0.035	0.005	-0.151	0.011	0.06	-0.115	0.08
TFB2M (UniProt Q9H5Q4)	-0.029	-0.066	-0.187	-0.066	0.054	0.027	0.01	0.046	-0.024	0.003	-0.011
SPCS2 (UniProt Q15005)	0	-0.002	-0.072	0.143	0.016	0.024	0.224	-0.001	-0.021	0.23	-0.145
TAX1BP1 (UniProt Q86VP1)	0.028	-0.062	-0.202	-0.102	-0.013	-0.183	0.061	0.042	-0.011	-0.081	0.029
STAT5B (UniProt P51692)	-0.027	-0.022	-0.207	-0.129	0.282	0.18	0.15	0.043	0.045	0.024	-0.053
SUGP1 (UniProt Q8IWZ8)	0	-0.05	-0.073	-0.071	0.054	0.077	0.074	0.101	-0.065	0.045	-0.04
TAMM41 isoform 3 (UniProt Q96BW9)	0.001	-0.052	-0.148	-0.059	0.022	0.023	0.013	-0.004	-0.125	-0.043	-0.039
SMIM20 isoform 2 (UniProt Q8N5G0)	-0.056	-0.032	0	0.002	0.031	0.057	-0.004	-0.01	-0.154	-0.049	0.008
STARD9 (UniProt Q9P2P6)	-0.179	-0.029	0.058	0.073	0.007	0	-0.026	0.025	-0.048	0.028	-0.059
SP100 isoform 4 (UniProt P23497)	0.03	-0.007	-0.025	-0.039	0.007	-0.046	-0.011	0.059	-0.051	0.02	0.045
STAM2 (UniProt O75886)	-0.111	-0.136	-0.133	-0.101	0.012	0.04	0.026	0.049	-0.041	0.064	0.052
TAOK1 (UniProt Q7L7X3)	-0.043	-0.04	-0.063	-0.068	-0.01	0.048	0	-0.003	-0.038	-0.194	-0.009
SPG21 (UniProt Q9NZD8)	0.072	0.305 (active)	-0.054	0.123	0.004	0.013	-0.001	-0.013	-0.104	0.007	-0.028
SPECC1 (UniProt Q5M775)	-0.126	-0.053	-0.124	-0.132	-0.007	0	-0.213	0.08	-0.06	-0.091	0.085
SYNE1 (UniProt Q8NF91)	-0.006	-0.031	-0.008	0.04	-0.027	0.114	0.106	-0.03	-0.244	0.006	-0.141
TARBP1 (UniProt Q13395)	-0.033	0.048	-0.027	0.014	-0.044	0.003	0.079	0.034	0.053	0	0.043
SRPRB (UniProt Q9Y5M8)	0.048	0.028	-0.056	-0.038	0.045	0.029	0.029	-0.007	-0.014	0.045	-0.052
SRXN1 (UniProt Q9BYN0)	-0.013	-0.364	-0.024	-0.021	-0.053	-0.24	-0.039	-0.059	-0.111	0.09	-0.079
TGFBI (UniProt Q15582)	-0.037	-0.136	-0.116	-0.116	0.056	0.309	-0.056	0.114	-0.01	0.202	0.063
SULT1A1 (UniProt P50225)	-0.049	0.039	-0.179	0.123	0.133	0.063	0.056	-0.038	-0.095	0.032	-0.057
STAT3 (UniProt P40763)	-0.001	-0.047	-0.2	-0.092	0.089	0.101	0.062	0.103	-0.036	-0.016	0.026
SUOX (UniProt P51687)	-0.031	-0.022	0.025	-0.005	-0.014	-0.124	-0.017	-0.021	-0.027	0.014	0.03
SMCHD1 (UniProt A6NHR9)	-0.085	-0.352	0.159	-0.423	0.08	0.19	0.085	0.095	0.206	-0.176	0.049
STK25 (UniProt O00506)	-0.029	-0.06	-0.136	-0.08	-0.016	0.042	-0.026	0.078	-0.064	-0.034	-0.104
SYMPK (UniProt Q92797)	-0.018	0.012	-0.287	-0.08	0.025	0.11	0.051	0.167	0.033	-0.037	-0.015

Target	log2 fold change [1]	log2 fold change [2]	log2 fold change [3]	log2 fold change [4]	log2 fold change (entinostat)	log2 fold change (vorinostat)	log2 fold change (citarinostat)	log2 fold change (silmitasertib)	log2 fold change [5]	log2 fold change [6]	log2 fold change (entospletinib)
SLC38A7 (UniProt Q9NVC3)	-0.017	0.002	-0.299	0.197	-0.066	0.11	0.085	0.022	-0.107	-0.004	0.004
SMAD2 (UniProt Q15796)	-0.184	-0.064	0.005	-0.039	-0.103	-0.051	0.034	-0.073	0.009	-0.018	-0.013
SLC25A36 (UniProt Q96CQ1)	0.131	0.035	0.015	-0.123	0.036	0.003	0.063	0.106	0.027	0.028	0.022
SLC25A39 (UniProt Q9BZJ4)	0.059	-0.183	-0.345	-0.105	0.061	-0.05	-0.015	0.023	0.073	0.223	-0.045
SRP72 (UniProt O76094)	-0.088	-0.054	-0.082	-0.128	0.069	0.103	0.095	0.042	0.105	-0.129	0.052
TM9SF2 (UniProt Q99805)	0.026	0.006	-0.138	-0.022	-0.006	0.006	-0.003	0.002	-0.057	-0.062	0.023
TBC1D20 isoform 3 (UniProt Q96BZ9)	-0.062	0.052	0.027	-0.08	0.026	0.033	0.293	0.03	-0.007	0.03	-0.065
SPINDOC (UniProt Q9BUA3)	0.09	0.003	0.014	-0.061	-0.188	-0.014	-0.106	-0.061	-0.102	0.053	0.018
SRSF3 (UniProt P84103)	-0.05	0.148	0.396	0.064	-0.126	-0.026	-0.105	-0.033	0.194	-0.141	0.153
TBCD (UniProt Q9BTW9)	0.003	-0.057	-0.146	-0.03	0.03	-0.013	0.028	0.039	-0.001	-0.063	-0.03
SRSF9 (UniProt Q13242)	0.079	0.17	0.398	0.171	-0.072	0.029	-0.114	0.195	0.245	-0.237	0.094
TBC1D24 (UniProt Q9ULP9)	0.047	-0.038	-0.091	-0.002	0.029	0.291	0.016	-0.135	-0.082	-0.096	0.004
TIPRL (UniProt O75663)	-0.057	-0.114	-0.209 (active)	-0.068	0.033	0.095	0.069	-0.032	-0.06	-0.012	0.018
SMARCAD1 isoform 2 (UniProt Q9H4L7)	-0.109	-0.043	-0.187	-0.072	0.057	0.045	0.037	0.03	-0.187	0.088	-0.008
SPR (UniProt P35270)	0.006	0.13	0.491 (active)	-0.002	-0.049	-0.154	-0.041	0.004	0.176	0.066	0.057
TLK2 isoform 2 (UniProt Q86UE8)	-0.059	0.049	-0.042	-0.037	0.036	0.1	0.016	0.034	-0.026	-0.052	0.03
SNX6 (UniProt Q9UNH7)	-0.027	-0.376 (active)	-0.403 (active)	0.007	0.075	0.15	0.064	-0.142	-0.003	-0.087	-0.019
SRI (UniProt P30626)	-0.014	0.081	-0.04	0	0.058	-0.044	0.027	-0.004	-0.045	-0.038	0.019
SNX9 (UniProt Q9Y5X1)	-0.013	-0.022	-0.102	-0.055	0.037	0.058	0.024	0.033	-0.065	-0.067	-0.01
SMAP2 (UniProt Q8WU79)	-0.013	0.024	-0.043	-0.069	-0.01	0.002	0.056	0.06	-0.122	-0.028	0.019
SPPL2B (UniProt Q8TCT7)	0.06	0.009	-0.031	-0.016	-0.052	-0.013	0.05	-0.037	0.029	-0.025	-0.056
SUPT16H (UniProt Q9Y5B9)	-0.017	-0.111	-0.183	-0.158	0.207	0.178	0.198	0.109	-0.227	0.025	-0.055
STK38L (UniProt Q9Y2H1)	-0.046	-0.015	-0.117	0.078	0.109	0.02	0.036	0.101	-0.078	0.05	0.083
SSX2 (UniProt Q16385)	-0.049	-0.094	-0.02	-0.057	-0.054	-0.022	-0.025	0.011	-0.098	0.033	0.041
SRSF11 (UniProt Q05519)	-0.183	-0.032	-0.063	-0.074	0.018	0.06	0.046	-0.099	0.037	-0.038	0
SUCLG1 (UniProt P53597)	-0.037	-0.077	-0.106	-0.059	0.012	0	0.043	-0.037	-0.073	-0.049	-0.041
SLC25A4 (UniProt P12235)	-0.012	-0.035	-0.056	-0.006	-0.019	-0.12	-0.021	0.009	-0.025	-0.002	-0.009
